# Screens (PubChem)
# In the library only some 5.5% were active in any assay of this set; here they are far more common.
# ELG1 repair inh – qHTS screen for small molecules that inhibit ELG1-dependent DNA repair in human embryonic kidney (HEK293T) cells expressing luciferase-tagged ELG1 | HEK293T ELG1-luciferase reporter, luminescence, 16 h; DNA damage induced by 5-fluorouridine | AID 504467, 2011 | 2.3% of 330,000 active | Potency, µM (doses to about 46.1 µM), for inactives: at the highest dose activity change, negative = inhibition, most hits filed as inhibitors; also: potency is read from the fitted curve at half-maximal effect; nearly all actives have a fitted effect of over 55% in size
#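 DMSO vehicle served as the neutral condition. Each well held 2,000 cells given 5-fluorouridine plus compound; after 16 hr at 37 °C/5% CO2, ONE-Glo was added and luciferase measured 30 min later.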
# Giardia killer – Small Molecules that selectively kill Giardia lamblia: qHTS; Giardia lamblia trophozoite viability; activity change, % at 7.66 µM, hits read low; 0.15% of 340,000 active; AID 540267, 2011; in the data active = activity change below about -80%; inconclusive = between about -30% and that limit;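 also: parasites exposed to compound for two days anaerobically before the ATP read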
#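 Trophozoites 100 cells/well + cpd; 48 hrs, 37 deg C, anaerobic. ATPLite 1-Step added, 15-30 min RT, luminescence read (ATP-based viability).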
# Sfp PPTase inh – qHTS Assay for Inhibitors of Bacillus subtilis Sfp phosphopantetheinyl transferase (PPTase); 3.5% of 310,000 active; Biochemical Sfp PPTase activity, qHTS; AID 1490, 2009; 4'-phosphopantetheinyl transferase ffp (Bacillus subtilis), Q9F4F7; Potency, µM, without a hit: largest response in the series, negative = inhibition, actives largely listed as inhibitors;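 also: the enzyme is Sfp with the accession as filed and its product quenches rhodamine fluorescence; potency is read from the fitted curve at half-maximal effect; 0% = enzyme reaction without inhibitor and -100% = no enzyme wells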
#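 With Hepes-Na pH 7.6 buffer containing 10 mM MgCl2, Sfp (15 nM) modified BHQ-2-YbbR (12.5 uM) using rhodamine-CoA (5 uM). Two reads 30 minutes apart at 525/598 nm yielded each well's rate.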
# FBPA coupling cs – qHTS Assay for Inhibitors of Fructose-1,6-bisphosphate Aldolase from Giardia Lamblia: Coupling assay counterscreen | coupling enzyme system counterscreen, AmpLite Red fluorescence | activity change, negative = inhibition, % at 58.2 µM, hits read low | 0.67% of 290,000 active | AID 2472, 2010; in the data active = activity change below about -30%
#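 Coupling enzymes only (glyceraldehyde-3-phosphate) + compound, at 57.5 uM final, 10 min RT; add substrate/coupling/AmpLite Red mix, 20 min RT; fluorescence ex 525/em 598 nm. Actives flag coupling-system interference.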
# ELG1 FLuc counter – qHTS screen for small molecules that inhibit ELG1-dependent DNA repair: Hit Confirmation in Cell-Based Luciferin Assay | 3% of 350 active | cell-free firefly luciferase luminescence counter-screen, ViewLux | Potency, µM (highest dose often 46.1 µM), without a hit: at the highest dose activity change, negative = inhibition, actives largely listed as inhibitors | AID 624247, 2012 | shares compounds with ELG1 repair inh; also: potency is read from the fitted curve at half-maximal effect
# ELG1 Luc conf – HTS assay for small molecules that inhibit ELG1-dependent DNA repair in human embryonic kidney (HEK293T) cells expressing luciferase-tagged ELG1: Hit Confirmation; shares compounds with ELG1 repair inh; HEK293T ELG1-luciferase levels, luminescence; cells co-treated with 5-fluorouridine; Potency, µM (top dose mostly 46.1 µM), for the others: at the top dose activity change, negative = inhibition, actives largely listed as inhibitors; 68% of 670 active; also: potency is read from the fitted curve at half-maximal effect; nearly all actives have a fitted effect of over 55% in size
# ELG1 MMS Luc – MMS-stimulated human ELG1 repair inhibition, confirmed. shares compounds with ELG1 repair inh. HEK293T luciferase-tagged ELG1 level, MMS stimulated. 53% of 670 active. AID 624249. Potency, µM (doses to about 46.1 µM), for inactives: at the top dose activity change, negative = inhibition, hits mostly inhibitors; also: potency is read from the fitted curve at half-maximal effect; nearly all actives have a fitted effect of over 60% in size
# ELG1 5FU viab – qHTS screen for small molecules that inhibit ELG1-dependent DNA repair: Hit Confirmation with 5FU Viability; shares compounds with ELG1 repair inh; 670 tested, under 10 active; AID 624250, 2012; cell viability with 5-FU, ELG1-dependent repair; Potency, µM (doses to about 46.1 µM), for inactives: at the top dose activity change, negative = viability loss, actives largely listed as cytotoxic;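 also: ELG1-luc HEK293T cells cotreated with 5-fluorouridine at 10 µM final; potency is read from the fitted curve at half-maximal effect; viability measured 16 h after compound addition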
# ELG1 MMS cell – qHTS screen for small molecules that inhibit ELG1-dependent DNA repair: Hit Confirmation with MMS Viability. shares compounds with ELG1 repair inh. Cell viability with MMS, ELG1-dependent DNA repair. Potency, µM (titrated, usually from 46.1 µM), without a hit: at the highest dose activity change, negative = viability loss, actives largely listed as cytotoxic. 33% of 670 active;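 also: ELG1-luc HEK293T cells co-treated with 10 µM MMS; potency is read from the fitted curve at half-maximal effect; viability read 16 h after compound addition; nearly all actives have a fitted effect of over 60% in size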
# Cell viab unstim – qHTS screen for small molecules that inhibit ELG1-dependent DNA repair: Hit Confirmation with Unstimulated Viability Assay; shares compounds with ELG1 repair inh; cell viability counter-screen, unstimulated, luminescence; Potency, µM (series often up to 45.9 µM), inactives show at the top dose activity change, negative = loss of viability, actives largely listed as cytotoxic; 8% of 900 active;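 also: potency is read from the fitted curve at half-maximal effect; compound exposure lasted 16 hours before reading; nearly all actives have a fitted effect of over 55% in size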
# FLuc enzyme – qHTS screen for small molecules that inhibit ELG1-dependent DNA repair: Hit Confirmation in Biochemical Luciferin Assay | purified firefly luciferase, luminescence counter-screen | Potency, µM (doses to about 57.5 µM), inactives show at the top dose activity, negative = inhibition, hits mostly inhibitors | shares compounds with ELG1 repair inh | 10% of 350 active; also: potency is read from the fitted curve at half-maximal effect
# The depositor's hits bear a star; ? = inconclusive; . = no result given; ! = not confirmed by another sample. Unless noted, calls follow the shape of the dose curve; as a rule, active = well fitted curve in the direction sought with a large enough effect; inconclusive = small, poorly fitted or top-dose-only effect, or another doubt; inactive = no such curve, though single readings can be large; an effect the other way counts as inactive or inconclusive. Unless noted, % is scaled to controls: 0 for no effect and ±100 for the full control effect.
SMILES,ELG1 repair inh,Giardia killer,Sfp PPTase inh,FBPA coupling cs,ELG1 Luc conf,ELG1 MMS Luc,ELG1 5FU viab,ELG1 MMS cell,Cell viab unstim,others
CCC(C(=O)Nc1cccnc1)n1c(=O)[nH]c2ccccc2c1=O (configuration not stated),11%,-11,12%,5,.,.,.,.,.,
Cn1cnc2c(F)c(Nc3ccc(Br)cc3Cl)c(C(=O)NOCCO)cc21,.,.,.,.,.,.,.,.,-25%,
CN1CCN(c2ncnc3scc(-c4ccccc4Cl)c23)CC1,4.1µM*,-18,6%,-1,7.1µM*,16µM*,-10%,-2%,?,
COC1=C(N)C(=O)c2nc(-c3nc(C(=O)O)c(C)c(-c4ccc(OC)c(OC)c4O)c3N)ccc2C1=O,0.82µM*,?,3.5µM*,-64*,1.1µM*,0.04µM*,2.2µM*,0.056µM*,1.1µM*,ELG1 FLuc counter=2.5µM*;FLuc enzyme=-8%
COc1ccc(NC(=O)N2CC3(CCN(C(=O)c4csnn4)CC3)C2)cc1,.,.,6%,2,.,.,.,.,.,
COc1ccc(CNC(=O)C(c2ccco2)N(Cc2cccs2)C(=O)Cc2cccs2)cc1 (configuration not stated),15µM*,20,?,-8,16µM*,16µM*,6%,-4%,-14%,ELG1 FLuc counter=-17%;FLuc enzyme=-4%
CCn1c(SCC(=O)NC(=O)c2ccccc2OC)nc2ccccc21,16%,-6,-3%,.,.,.,.,.,.,
CC(=O)c1ccc(N2CCN(C(=O)CCCn3c(=O)[nH]c4ccsc4c3=O)CC2)cc1,-19%,16,7%,7,.,.,.,.,.,
COc1ccc(CCNC(=O)c2cccc(NS(=O)(=O)c3ccccc3F)c2)cc1OC,2%,-7,10%,3,.,.,.,.,.,
CC1(C)Oc2ccc3ccc(=O)oc3c2/C(=C/NNC(N)=O)C1=O,7%,10,4%,-9,.,.,.,.,.,
FC(F)(F)c1cc(CN2CC3(CCNCC3)C2)cc(C(F)(F)F)c1,.,.,0%,3,.,.,.,.,.,
O=c1c2ccccc2nc(COc2ccccc2)n1/N=C/c1c[nH]c2ccccc12,2.3µM*,-3,-15%,0,6.3µM*,-18%,?,4%,?,
COc1ccc(-c2nc3ccc(C(=O)NCC(OC)OC)cc3nc2-c2ccc(OC)c(OC)c2)cc1OC,1µM*,-3,20%,-1,0.71µM*,8%,?,?,2%,
CN(CC(=O)NCC1CCCCC1)CC(=O)Nc1ccccc1Br,-2%,5,.,.,.,.,.,.,.,
CCC(=O)Nc1ccc(S(=O)(=O)N2CCc3ccccc32)cc1,-9%,-7,9%,-1,.,.,.,.,.,
CCOC(=O)C1CCN(c2cc3c(cc2NC(=O)c2ccc(F)cc2)n(C)c(=O)n3C)CC1,2.3µM*,8,-1%,.,2.5µM*,14µM*,?,25µM*,25µM*!,ELG1 FLuc counter=-12%;FLuc enzyme=-3%
CCOc1ccc(NC(=O)CSc2ccc3nnc(-c4cccnc4)n3n2)cc1,-4%,-1,11%,1,.,.,.,.,.,
CCOC(=O)c1c(C)[nH]c(C(=O)N2CCc3cc(OC)c(OC)cc3C2)c1C,1.5µM*,6,.,.,3.5µM*,?,?,-16%,-18%,
COc1cc2c(cc1OC)C1C(=O)c3c(O)cc4c(c3OC1CO2)C=CC(C)(C)O4 (configuration not stated),.,.,-42%,-10,?,0.4µM*,-8%,0.4µM*,?,ELG1 FLuc counter=-4%;FLuc enzyme=-3%
CC(=NNC(=O)c1cccs1)c1ccc2c(c1)OCCO2,?,2,.,.,.,.,.,.,?,
Cc1c(C(=O)Nc2ccccc2F)sc2ncn(CC(=O)N3CCCCC3)c(=O)c12,3%,-16,-6%,2,.,.,.,.,.,
Cc1ccc(C(=O)Nc2cccc(C(=O)NCc3ccccc3)c2)o1,-20%,-10,9%,1,.,.,.,.,.,
Cc1ccc(NC(=O)c2ccc(OC(=O)c3ccco3)cc2)cc1,?,-26,12%,1,.,.,.,.,-1%,ELG1 FLuc counter=76%;FLuc enzyme=-11%
CCc1ccccc1N(CC(=O)NC1CCCCC1)C(=O)CCCC(=O)Nc1ccccn1,1%,6,10%,1,.,.,.,.,.,
COc1ccc(NC(=O)Nc2cccc3c2O[C@H](CN(C)S(=O)(=O)c2ccccc2)[C@@H](C)CN([C@H](C)CO)C3=O)cc1,-17%,-16,.,.,.,.,.,.,.,
COc1cccc(-c2nc(CS(=O)(=O)CC(=O)NCCc3ccccc3)c(C)o2)c1,4.6µM*,-10,2%,1,?,-4%,?,-1%,-9%,
O=C(Nc1ccc(F)cc1)C1CCC(CNc2c(N3CCCCC3)c(=O)c2=O)CC1 (configuration not stated),0%,-6,10%,2,?,7%,5%,-4%,-11%,ELG1 FLuc counter=73%;FLuc enzyme=-10%
Cc1cn(CC(=O)NCCCn2ccnc2)c(=O)[nH]c1=O,.,13,.,.,.,.,.,.,.,
COc1ccccc1NC(=O)N(Cc1ccco1)Cc1cc2ccc(C)c(C)c2[nH]c1=O,8.2µM*,4,11%,2,4µM*,?,4%,?,?,ELG1 FLuc counter=10%;FLuc enzyme=-17%
